In the library only some 13% were active in any assay of this set; here they are far more common.
HCV_inh: blocks hepatitis C virus. Potency, µM (series often up to 41.8 µM), without a hit: top-dose activity change, negative = inhibition, most hits filed as inhibitors. Huh7.5.1 HCVcc-Cre infection, luciferase reporter, 44 h. 340,000 compounds, 3.4% hits; active means well fitted inhibition curve with a large enough effect; inconclusive means small, poorly fitted or top-dose-only effect, or another doubt; inactive means no such curve, though single readings can be large or run the other way; further: potency means the concentration at half of the fitted maximal effect; on the % scale 0 is the no-effect control and ±100 the full control effect
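After 44 h co-culture of compound, cells and HCVcc-Cre (~0.5 moi), substrate is added for 15 min at room temperature and luciferase measured over 15 sec. Cells were seeded at 1,000/well and pre-cultured 4 h.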
Lassa_entry_inh: inhibitors of Lassa virus binding or cell entry | Lassa virus pseudotype entry inhibition, cell reporter | Potency, µM (doses to about 37.9 µM), for the others: at the highest dose activity change, negative = inhibition, hits mostly inhibitors | 300,000 compounds, 1.2% hits | AID 540256; calls by dose curve; tested in HEK293 cells; further: potency means the concentration at half of the fitted maximal effect; on the % scale 0 is the no-effect control and ±100 the full control effect; nearly all actives have a fitted effect of over 50% in size
MARV_entry_inh: blocks Marburg virus binding to or entry into cells; Marburg virus pseudotyped entry inhibition, cell reporter; Potency, µM (series often up to 37.8 µM), for inactives: at the top dose activity change, negative = inhibition, most hits filed as inhibitors; 300,000 compounds, 1.8% hits; AID 540276; calls by dose curve; tested in HEK293 cells; further: potency means the concentration at half of the fitted maximal effect; on the % scale 0 is the no-effect control and ±100 the full control effect
FMDV_antiviral: antivirals against foot and mouth disease virus; FMDV antiviral cell-based qHTS; Potency, µM (top dose mostly 57.9 µM), for the others: at the top dose activity change, negative = inhibition, usual class: inhibitors; 410,000 compounds, 1.2% hits; AID 1159524; calls by dose curve; tested in HEK293T cells; further: read-out not given here; potency means the concentration at half of the fitted maximal effect; on the % scale 0 is the no-effect control and ±100 the full control effect; nearly all actives have a fitted effect of over 45% in size
Cycloheximide_cs: counter-screen for Shiga toxin inhibitors: cycloheximide protein synthesis inhibition; cell reporter, cycloheximide protein synthesis inhibition counterscreen; max response, %; 300,000 compounds, 12% hits; AID 2314; in the data active means max response mostly above about 13%, no sharp cut-off; inactive means mostly below about 14%; further: read at 38.3 µM for the half of the compounds with a filed dose; 0% is about no effect
Shiga_toxin_inh: blocks Shiga toxin action in Vero cells. Vero cells, Shiga toxin protein synthesis inhibition reporter. inhibition, % at 38.7 µM. 290,000 compounds, 9.2% hits; in the data active means inhibition mostly above about 28%, no sharp cut-off; inactive means mostly below about 43%; further: 0% is about no effect
* marks the source's active call; other numbers are inactive results; ? = inconclusive; nt = no result given; [ ] = remark or other dose.

SMILES HCV_inh Lassa_entry_inh MARV_entry_inh FMDV_antiviral Cycloheximide_cs Shiga_toxin_inh
Cc1ccc(Cl)cc1NC(=O)c1ccc2snnc2c1 nt -3.9%[46.1_µM] -2.5%[46.1_µM] -16.0% nt nt
C/C=C(\C)c1nnc(NC(=O)c2ccco2)s1 -0.7% ? 17.9% 16.9% 14.6* 55.9*
COc1ccc(NC(=O)c2cc([N+](=O)[O-])ccc2N2CCCCC2)cc1OC 25.1µM* ? ? -23.7% nt nt
Nc1nc2c(C(=O)N3CCOCC3)nnn2c2ccccc12 6.7% -20.9% -11.6%[46.1_µM] 31.7% 21.4* 60.4*
O=[N+]([O-])c1ccc(O)c(C=Nc2ccc3c(c2)OCO3)c1 -4.8% -9.3% 7.3%[46.1_µM] 21.5% 23.6* 16.1*
Cc1ccc(NC(=O)CSc2nc3ccc(NC(=O)COc4ccc(C)cc4)cc3s2)cc1 nt -1.2%[46.1_µM] 3.0%[46.1_µM] -27.0% nt nt
O=C(CSc1ncccn1)NNC(=O)c1ccccc1 3.6% nt nt -3.3% nt nt
Cc1ccc2nc(SCC(=O)NC(=O)NCc3ccco3)[nH]c2c1 12.0% -9.0% 14.4% 12.0% 12.8* 13.3
Nc1nc(COc2ccc(F)cc2)nc(N2CCCCC2)n1 -24.8% 11.8% 19.4%[46.1_µM] 15.3% 18.8* -9.7
COc1cccc(C(=O)O/N=C(\N)c2ccc(C)cc2)c1 -4.6% nt nt 36.4% 57.1* 83.4*
Cc1ccc(C(=O)O)cc1Nc1nc2ccccc2n2nnnc12 nt 5.2%[46.1_µM] 4.1%[46.1_µM] 50.9% nt nt
CC(C)n1nccc1N(Cc1ccc(C#N)cc1)S(=O)(=O)c1ccccc1 15.9% 5.8%[46.1_µM] 3.2%[46.1_µM] -19.3% -3.0 -10.5
CC(C)(C)c1ccc(C(=O)/C(C#N)=C/c2cccs2)cc1 -1.7% 1.2%[46.1_µM] 7.6%[46.1_µM] 24.8% 33.4* 73.2*
Cc1ccc(OCCC(=O)N(Cc2ccccc2)c2c(N)n(Cc3ccccc3)c(=O)[nH]c2=O)cc1 11.2µM* ? ? -23.8% nt nt
O=C(N/N=C/c1cccc([N+](=O)[O-])c1)c1ccc(Br)cc1 -13.8% -4.1%[46.1_µM] -20.2%[46.1_µM] 38.6% -4.1 9.2
COc1cccc(NS(=O)(=O)c2c(C)nc3sccn3c2=O)c1 2.5% nt nt 11.3% -1.0 1.7

Source: PubChem
